From PubChem BioAssay
RECQ1 inh-1: RECQ1 (human) helicase inhibition. P46063. RECQ1 DNA unwinding, red fluorescence kinetic read. Potency, µM (highest dose often 57.3 µM), inactives show at the top dose activity, negative = inhibition, most hits filed as inhibitors. 240,000 compounds, 0.54% hits;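 also: plate controls were vehicle for no effect and no enzyme for full effect; nearly all actives have a fitted effect of over 30% in size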
Target sequence (P46063 whole entry, looked up): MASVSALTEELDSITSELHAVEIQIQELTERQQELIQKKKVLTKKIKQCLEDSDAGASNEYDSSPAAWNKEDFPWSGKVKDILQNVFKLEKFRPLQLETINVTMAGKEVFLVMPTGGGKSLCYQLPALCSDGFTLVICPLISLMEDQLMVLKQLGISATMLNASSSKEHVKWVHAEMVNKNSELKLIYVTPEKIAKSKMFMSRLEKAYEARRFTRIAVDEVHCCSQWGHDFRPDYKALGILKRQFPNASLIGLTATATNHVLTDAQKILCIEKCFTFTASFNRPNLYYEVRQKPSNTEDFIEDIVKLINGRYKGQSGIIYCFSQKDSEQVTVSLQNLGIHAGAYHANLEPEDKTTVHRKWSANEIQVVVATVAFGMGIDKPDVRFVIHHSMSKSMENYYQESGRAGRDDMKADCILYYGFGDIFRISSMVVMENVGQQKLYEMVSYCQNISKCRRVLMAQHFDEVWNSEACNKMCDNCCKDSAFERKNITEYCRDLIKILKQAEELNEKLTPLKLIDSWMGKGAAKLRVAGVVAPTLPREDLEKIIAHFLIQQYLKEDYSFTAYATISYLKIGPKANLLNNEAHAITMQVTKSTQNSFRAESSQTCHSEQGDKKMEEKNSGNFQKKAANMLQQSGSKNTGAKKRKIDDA
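RECQ1T1 50 nM; forked duplex (20 bp + 30-nt ss tails) 200 nM, ATP 2 mM final; pH 8.0, 2 mM MgCl2, 2.5 ug/ml poly(dI-dC); 15 min compound preincubation; discontinuous kinetic read over 2 h at RT.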
FEN1 inh: inhibitors of human flap endonuclease 1; P39748; Recombinant FEN1 flap cleavage, fluorescence, 15 min; Potency, µM (titrated, usually from 114 µM), inactives show top-dose activity change, negative = inhibition, hits mostly inhibitors; 390,000 compounds, 0.35% hits; AID 588795; also: nearly all actives have a fitted effect of over 65% in size
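Concentration–response screening of FEN1 (10 nM): 15 min compound preincubation at room temperature, reaction started with 50 nM substrate and read at 0 and 15 min. Corrected, normalized data were fitted by a four-parameter Hill equation.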
GLS inh: inhibitors of human glutaminase (GLS). O94925. GLS enzymatic activity, qHTS titration. Potency, µM (doses to about 45.5 µM), for the others: at the top dose activity change, negative = inhibition, most hits filed as inhibitors. 410,000 compounds, 0.21% hits. AID 624170
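hKGA in 45 mM KH2PO4 (pH 8.2), 0.02% Tween-20 with compound, then 1mM L-Glutamine (stock as added) plus glutamate oxidase/HRP/Amplex red coupling mix. Fluorescence read initially and after 30 min at RT; signal change reflects glutamate formation.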
APE1 inh: blocks human APE1 abasic DNA cleavage | P27695 | recombinant APE1, TAMRA/BHQ-2 abasic DNA cleavage fluorescence | Potency, µM (series often up to 65.8 µM), for the others: at the top dose activity change, negative = inhibition, actives largely listed as inhibitors | 350,000 compounds, 0.35% hits | AID 2517;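 also: plate controls were vehicle for no effect and reference inhibitor for full effect; nearly all actives have a fitted effect of over 55% in size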
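Readout is kinetic fluorescence (ex 525, em 598 nm) from cleavage of 50 nM TAMRA/BHQ-2 THF abasic duplex by 0.75 nM APE1, compound added 15 min beforehand at RT.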
PGK inhibitor: blocks T. brucei phosphoglycerate kinase | P07378 | PGK/GAPDH coupled, Kinase-Glo luminescence, 60 min | Potency, µM (doses to about 57.5 µM), inactives show at the highest dose activity change, negative = inhibition, usual class: inhibitors | 380,000 compounds, 0.043% hits | AID 602233; also: nearly all actives have a fitted effect of over 60% in size
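Recombinant glycosomal PGK reaction used 1,3-bisphosphoglycerate generated in-well by GAPDH (100nM final) in 100mM TEA pH 7.6, 5mM MgCl2, 0.01% Tween-20. After 60 minutes at room temperature, ATP was read by Kinase-Glo Plus luminescence end-point.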
BLM helicase inh: Bloom syndrome helicase (human) inhibition; P54132; recombinant BLM DNA unwinding, fluorescence dequenching; Potency, µM (doses to about 56.1 µM), for inactives: top-dose activity change, negative = inhibition, most hits filed as inhibitors; 350,000 compounds, 0.2% hits;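 also: plate controls were vehicle for no effect and no enzyme for full effect; nearly all actives have a fitted effect of over 35% in size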
RECQ1 inh conf: confirmation of human RECQ1 helicase inhibitors; shares compounds with RECQ1 inh-1; AID 2708; Potency, µM (doses to about 229 µM), for inactives: at the highest dose activity change, negative = inhibition, most hits filed as inhibitors; RECQ1 helicase DNA unwinding, fluorescence; 610 compounds, 28% hits; also: nearly all actives have a fitted effect of over 45% in size
RECQ1 inh-2: RECQ1 helicase inhibition confirmed, round 2; shares compounds with RECQ1 inh-1; recombinant RECQ1 DNA unwinding, red fluorescence; Potency, µM (series often up to 119 µM), for the others: at the top dose activity, negative = inhibition, most hits filed as inhibitors; 1,100 compounds, 15% hits; AID 504841; also: nearly all actives have a fitted effect of over 50% in size
* = called active by the depositor; i = inactive; ? = inconclusive; . = no result shown; [ ] = remark or other dose. An excerpt weighted towards active compounds, which were near 0.86% of everything screened. Calls follow the shape of the dose curve; as a rule, active = well fitted curve in the direction sought with a large enough effect; inconclusive = small, poorly fitted or top-dose-only effect, or another doubt; inactive = no such curve, though single readings can be large; an effect the other way counts as inactive or inconclusive. Unless noted, % is scaled to controls: 0 for no effect and ±100 for the full control effect; potency is read from the fitted curve at half-maximal effect.

SMILES	RECQ1 inh-1	FEN1 inh	GLS inh	APE1 inh	PGK inhibitor	BLM helicase inh	RECQ1 inh-2	others
O=C(C[N+]1(CCc2ccccc2)CCOCC1)c1ccccc1	.	2%	.	.	.	.	.
C=CCn1c(SCC(=O)NCC2CCCO2)nc2scc(-c3ccco3)c2c1=O (stereo unspecified)	?	-15%	-3%	?	-4%	-23%	?
COCCn1c(N)c(C(=O)NCc2cccs2)c2nc3ccccc3nc21	?	?	-7%	?	-5%	-13%	-16%
CCN(CC)C(=O)CC(c1ccc(OC)cc1)c1c(OC)cc(OC)c2c(-c3ccccc3)cc(=O)oc12 (stereo unspecified)	20µM*	-32%	.	?	.	-27%	?
CC(COc1ccccc1)NN (stereo unspecified)	.	.	4%	.	.	.	.
CCc1ccc(/C=C/C(=O)c2cc(Br)ccc(=O)c2O)cc1	?	?	4%	?	-1%	-21%	?
Cc1cc(C)cc(C(=O)NCC(=O)OCC(=O)N2c3ccccc3NC(=O)C2(C)C)c1	?	-11%	0%	?	0%	-25%	-23%
CCc1nnc(NC(=O)c2sc3nc4c(cc3c2N)CCCCCC4)s1	?	-1%	-6%	1%	0%	-21%	?
Cc1ccc(C(=O)c2cc([N+](=O)[O-])ccc2N2CCCCC2)c(C)c1	1.6µM*	-10%	1%	2%	-4%	-5%	-14%
COc1ccc(-c2nc3cccc(C)n3c2Nc2ccc(C)cc2)cc1	.	-3%	.	.	.	.	.
CCOC(=O)c1ccc(NC(=S)N2CCSC2c2ccc(Cl)cc2)cc1 (stereo unspecified)	?	-13%	16%	-2%	4%	-6%	-10%
Cc1cc2nc(-c3cc(NC(=O)c4cc5ccccc5o4)ccc3Cl)oc2cc1C	.	8%	12%	.	-4%	-2%	.
Nc1cc(=O)[nH]c(SCC(=O)N2N=C(c3ccc(Cl)cc3)CC2c2ccco2)n1 (stereo unspecified)	?	4%	-16%	2%	i	-3%	-49%
COc1ccc(-n2c(Cc3cccn3C)nnc2SCC(=O)Nc2ccc(C(C)=O)cc2)cc1	22µM*	-9%	-6%	-9%	-2%	-7%	-4%
O=c1cc(-c2cccc(O)c2)oc2cc(O)ccc12	i	.	.	-5%	.	-8%	.
COc1cc(C2CC(=O)N3CN(Cc4ccco4)CSC3=C2C#N)ccc1OCc1ccccc1 (stereo unspecified)	?	?	-17%	7%	-6%	-23%	-7%
CCCN(CCC)CCCNC(=O)Cn1ncn2c(cc3sc(CC)cc32)c1=O	.	18%	1%	.	9%	-8%	.
C(=C\c1c[nH]c2ccccc12)/c1ccc2ccccc2n1	.	-24%	.	.	.	.	.
Cc1cc(C(=O)CSc2nnc(-c3ccco3)o2)c(C)n1CC1COc2ccccc2O1 (stereo unspecified)	32µM*	13%	-11%	?	-6%	-9%	-10%
O=C(C[n+]1cccc2cc(Cl)ccc21)c1ccc(Br)cc1	.	-17%	.	.	.	.	.
COc1ccc(CCNC(=O)Cn2nc(C)c3c(C)n(-c4ccccc4)nc3c2=O)c(OC)c1	.	18%	1%	27%	-7%	0%	.
Cn1c(=O)c2cc(C(=O)N3CCN(c4ccc(Cl)cc4)CC3)sc2c2ccccc21	.	11%	-9%	.	i	1%	.
O=C(C[n+]1ccccc1Cl)c1ccc2c(c1)CCCC2	.	-30%	.	.	.	.	.
O=C(COc1ccccc1C(=O)Nc1ccccc1)Nc1ccc2ccccc2c1	.	10%	.	.	.	.	.
COc1cc(C/C=C\c2ccccc2)c(OC)cc1O	?	.	.	?	.	-1%	.
SMILES	RECQ1 inh-1	FEN1 inh	GLS inh	APE1 inh	PGK inhibitor	BLM helicase inh	RECQ1 inh-2	others
COc1cc(OC)c(/C=C/c2ccncn2)c(OC)c1	.	-4%	.	.	.	.	.
CC1=NN(c2ccc(N)cc2)C(=O)C1	?	?	-4%	?	-14%	-24%	-2%
CC(C)(C)c1ccc(C(=O)C[n+]2ccccc2Cl)cc1	.	-13%	.	.	.	.	.
O=C(N/C=C/c1ccco1)NCc1ccccc1	?	?	-14%	?	-27%	-10%	-27%
Cc1nc2c(ccc3nc(NC(=O)C(c4ccccc4)c4ccccc4)sc32)s1	25µM*	10%	-5%	?	-4%	-10%	-22%
Nc1nc[nH]c(=O)c1N	.	6%	.	.	.	.	.
O=C(C1=NN[C@@H]2C(=O)N(c3cccc(F)c3)C(=O)[C@H]12)C(c1ccccc1)c1ccccc1	-6%	10%	-7%	14%	-1%	-2%	.
COc1ccc(CNC(=O)Nc2ccc(C)cc2)cc1	-12%	-3%	7%	?	-3%	0%	.
O=C1NN(c2cccc(Br)c2)C(=O)/C1=C/c1ccc(-c2cc([N+](=O)[O-])ccc2O)o1	20µM*	?	-14%	2%	?	-17%	.	RECQ1 inh conf=63µM*
COc1ccccc1/C=N/N1C(=O)c2cccc3cccc(c23)C1=O	-4%	-2%	-6%	-7%	-3%	-2%	.
Cc1nonc1C(=O)N/N=C/c1ccc(O)c(O)c1	1%	2%	?	2%	?	-1%	.
Cc1cc(NS(=O)(=O)c2ccc(NC(=O)COc3ccc(Br)cc3C)cc2)no1	.	-11%	15%	.	-6%	-1%	.
CCOC(=O)c1sc(NNC(=O)c2ccc(F)cc2)nc1C	-6%	-3%	?	2%	3%	3%	.
